Results reported in PubChem BioAssay (NCI).
This is part of a sample that, as a whole, favours compounds with a hit. Of some 83,000 tested, about 20% had one in any assay.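 Activity criterion: percent growth below 10, measured after cells in 96-well plates were exposed to a single compound concentration for 48 hours.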 Unmarked numbers belong to inactive results. Active and inactive are the calls of the source.

Tests used:
Experiment in all cases: NCI-60 one-dose screen, 48 h (100 = growth as untreated, 0 = no growth, -100 = all killed)
Details in all cases: 10 µM unless noted
SR leukemia = system: SR leukemia
RPMI-8226 leukemia = system: RPMI-8226 leukemia
OVCAR-8 ovarian = system: OVCAR-8 ovarian
OVCAR-5 ovarian = system: OVCAR-5 ovarian
OVCAR-4 ovarian = system: OVCAR-4 ovarian
SK-OV-3 ovarian = system: SK-OV-3 ovarian
IGROV1 ovarian = system: IGROV1 ovarian
OVCAR-3 ovarian = system: OVCAR-3 ovarian
HS 578T breast = system: HS 578T breast
NCI/ADR-RES ovarian = system: NCI/ADR-RES ovarian
T-47D breast = system: T-47D breast
BT-549 breast = system: BT-549 breast
MDA-MB-435 melanoma = system: MDA-MB-435 melanoma
SW-620 colon = system: SW-620 colon
MCF7 breast = system: MCF7 breast
HCT-116 colon = system: HCT-116 colon
HCC-2998 colon = system: HCC-2998 colon
KM12 colon = system: KM12 colon

Row | Compound | growth (SR leukemia) | growth (RPMI-8226 leukemia) | growth (OVCAR-8 ovarian) | growth (OVCAR-5 ovarian) | growth (OVCAR-4 ovarian) | growth (SK-OV-3 ovarian) | growth (IGROV1 ovarian) | growth (OVCAR-3 ovarian) | growth (HS 578T breast) | growth (NCI/ADR-RES ovarian) | growth (T-47D breast) | growth (BT-549 breast) | growth (MDA-MB-435 melanoma) | growth (SW-620 colon) | growth (MCF7 breast) | growth (HCT-116 colon) | growth (HCC-2998 colon) | growth (KM12 colon)
1 | O=C(CCn1c[n+](CC(=O)c2ccc(-c3ccccc3)cc2)c2ccccc21)Nc1cccc2cccnc12 | 9.22% (active) | 3.25% (active) | 52.5% | 81.9% | 24.8% | 74.9% | 10.5% | 28.5% | 62.8% | 99.1% | 21.6% | 53.7% | 32.2% | 65.2% | 19.8% | 56% | 38.9% | 14.5%
2 | CCN(CC)c1cn(-c2ccc(S(N)(=O)=O)cc2)nn1 | 97% | 103% | 102% | 105% | 101% | 113% | 113% | 110% | 98.3% | 109% | 108% | 109% | 104% | 101% | 97.5% | 116% | 107% | 102%
3 | CC/C(=C/c1cc(OC)ccc1O)c1ccc2cc(OC)ccc2[o+]1 | 18.3% | 79.4% | 87.1% | 82.8% | 89.8% | 60.2% | 55.1% | 20.7% | 63.4% | 33.5% | 52.9% | 51.5% | -28.3% (active) | 33.2% | 16.6% | 26.8% | 81.8% | 46.1%
4 | CN1CCN(Cc2ccc(NC(=O)c3cncc(C#Cc4cnc5ccc(N6CCN(C)CC6)nn45)c3)cc2C(F)(F)F)CC1 | -52.2% (active) | -13.9% (active) | -81.8% (active) | 61.4% | 10.9% | 92% | -37.2% (active) | -76.9% (active) | -23.1% (active) | -31.3% (active) | 110% | 73% | -87.5% (active) | -74.9% (active) | -76.2% (active) | -20.1% (active) | 54.8% | -78.8% (active)
5 | COc1ccc([C@@H]2c3[nH]c4ccccc4c3C[C@H]3C(=O)N(C4CCN(CC5CCCCC5)CC4)CC(=O)N23)c(OC)c1 | 25.9% | 53.6% | 82.2% | 94.1% | 70.5% | 86.2% | 60% | 74.9% | 68.9% | 76.7% | 101% | 80.3% | 73.6% | 80.1% | 42.6% | 50% | 78.6% | 82.3%
6 | CNC(=O)c1cc(-c2ccc(NS(=O)(=O)c3ccc(C)cc3)cc2)nc2cccnc12 | 113% | 110% | 99.5% | 117% | 99.5% | 107% | 97.4% | 111% | 104% | 100% | 98% | 110% | 109% | 107% | 72.9% | 111% | 108% | 101%
7 | N#Cc1cnc2ccc(-c3cnc4[nH]ncc4c3)cc2c1N1CCc2cc(F)c(Cl)cc21 | 8.41% (active) | -1.79% (active) | 19.2% | 19.5% | 15.3% | 4.24% (active) | -31% (active) | -5.18% (active) | -42% (active) | 8.51% (active) | -2.57% (active) | 20.1% | -10.2% (active) | 17.9% | -2.16% (active) | 8.48% (active) | -11.8% (active) | 14%
8 | COc1ccc2c(c1)Oc1nc(N)c(C#N)c(N)c1C2Sc1ccc(C)cc1 (stereo not drawn) | 0.429% (active) | -19% (active) | 12.7% | 15.9% | 15.1% | 86.4% | -76.5% (active) | -77.1% (active) | 14.8% | 5.39% (active) | -31.6% (active) | 68.4% | -8.09% (active) | -49.5% (active) | -77.7% (active) | -69.1% (active) | -64.2% (active) | 52.5%
9 | O=C1C(c2ccccc2)=C(N2CCc3ccccc32)OC1(Cl)Cl | 17.5% | 8.06% (active) | 74.3% | 82% | 59.9% | 112% | 43.5% | 3.88% (active) | 66.3% | 86.7% | 10.1% | 75.1% | 85.9% | -28.8% (active) | 26.2% | 2.36% (active) | 88% | 87.9%
10 | COc1ccc(-c2nn(-c3ccc(S(C)(=O)=O)cc3)cc2/C=N/O)cc1 | 107% | 102% | 101% | 101% | 113% | 108% | 106% | 122% | 108% | 107% | 106% | 112% | 109% | 104% | 106% | 107% | 115% | 104%
11 | CCN1CCN(Cc2cn(-c3ccc(S(N)(=O)=O)cc3)nn2)CC1 | 102% | 109% | 102% | 108% | 108% | 105% | 107% | 112% | 102% | 111% | 105% | 130% | 107% | 106% | 97.4% | 103% | 106% | 104%
12 | Cc1[nH]c(C(=O)Nc2ccccc2OCc2cccc(C(=O)N3CCC[C@@H](N)C3)c2)c(Cl)c1Cl | -46.2% (active) | -38.5% (active) | -45.2% (active) | -87.3% (active) | -77.4% (active) | -59.3% (active) | -73.5% (active) | -87.4% (active) | -50.9% (active) | -68.8% (active) | -55.2% (active) | -89.4% (active) | -96.6% (active) | -75.9% (active) | -77.5% (active) | -82.1% (active) | -92.5% (active) | -80% (active)
13 | COc1c(N2CC3CCCNC3C2)c(F)cc2c(=O)c(C(=O)N/N=C/c3ccc(Br)cc3)cn(C3CC3)c12 (stereo not drawn) | -28.1% (active) | 65.8% | 90.3% | 92.8% | 90.1% | 99.6% | 75.2% | 81.7% | 88.4% | 90.1% | 84.3% | 114% | 84.7% | 89.6% | 52.4% | 50.5% | 92.2% | 97.3%
14 | CCOC(=O)C1=NNC(c2ccc(Cl)cc2)C1C(=O)N1C(=S)NC(=O)C1CC(C)C (stereo not drawn) | 96.8% | 95% | 100% | 101% | 96.5% | 93.5% | 77.1% | 113% | 98.6% | 99.9% | 89.1% | 106% | 104% | 95.3% | 91.5% | 97.8% | 121% | 101%
15 | FC(F)(F)c1cc(Nc2cccc(Oc3ccc(NC4=NCCN4)nc3)c2)ccc1Cl | -28.1% (active) | -37.6% (active) | 30.8% | 3.8% (active) | 28.2% | 71% | -1.17% (active) | -40.3% (active) | 39.7% | -10.6% (active) | 23.4% | 44.7% | -40% (active) | -75.8% (active) | -42.5% (active) | -48.5% (active) | -58% (active) | -60.4% (active)
16 | Cn1cc(CNc2nc3ccc(OC/C(=C/F)CN)cc3o2)ccc1=O | 117% | 110% | 111% | 101% | 106% | 109% | 102% | 112% | 103% | 102% | 105% | 99.8% | 104% | 107% | 91.7% | 103% | 99% | 105%
